According to PubChem BioAssay (NCATS):
Results filed as inconclusive are left out. Calls of active or inactive are those of the source. Unless noted, the call rests on the fitted dose curve; in most records, active means well fitted curve in the direction sought with a large enough effect; inconclusive means small, poorly fitted or top-dose-only effect, or another doubt; inactive means no such curve, though single readings can be large; an effect the other way counts as inactive or inconclusive.

What was measured:
[1] = target: Cytochrome P450 1A2 (Homo sapiens) (UniProt P05177); experiment: p450-cyp1a2 (AID 410; calls by dose curve; further: potency means the concentration at half of the fitted maximal effect;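 on activity change, negative = inhibition: -100% = full effect of reference inhibitor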)
Method in brief: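 20nM CYP1A2 with 100uM Luciferin-ME (at Km) in 100mM KPO4; compound preincubated 10 min, NADPH regeneration added, 60 min at room temperature. Luciferin quantified by luminescence after detection reagent; normalized to 57 uM furafylline.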

[2] = target: Glucocorticoid receptor (Homo sapiens) (UniProt P04150); experiment: GR-GFP Redistribution (AID 450;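 active means compounds whose dose series gives a full or clear partial fitted curve of increased nuclear translocation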; further: potency means the concentration at half of the fitted maximal effect); settings: U2OS GR-GFP nuclear translocation, laser cytometry, 2 h
[3] = target: Glucocorticoid receptor (Homo sapiens) (UniProt P04150); experiment: GR-EFC Redistribution (AID 451; calls by dose curve; further: potency means the concentration at half of the fitted maximal effect); settings: CHO-K1 GR-EFC translocation, beta-gal luminescence, 2 h
Method in brief: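 CHO-K1 cells expressing nuclear EA and GR-ED fragments of b-gal; compounds titrated up to 46 uM final, 2 h at 37 C. GR nuclear translocation read as complemented b-gal luminescence after 1 h RT detection.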

[4] = target: Mitogen-activated protein kinase 10 (Mus musculus) (UniProt Q61831); experiment: JNK3 AlphaScreen Assay (AID 530; active means well fitted curve in either direction with a large enough effect, not every such curve was filed as active;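 further: kinase came from lysate of stimulated human HepG2 cells; signal reports phosphorylation of biotinylated GST-cJun 1-79 at Ser73 with 10 µM ATP; on the % scale 0 is the no-effect control and ±100 the full control effect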)
Method in brief: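 Pre-activated (IL-1β/TNFα) JNK3 in HepG2 lysates phosphorylates biotin-GST-cJun(1-79), 10 uM ATP; anti-phospho-cJun(Ser73) AlphaScreen read at room temperature, pH 7.6 Tris buffer. Compounds pre-incubated 15 min as titrations.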

[5] = target: 3',5'-cyclic-AMP phosphodiesterase 4B (Homo sapiens) (UniProt Q07343); experiment: qHTS Assay for Inhibitors of PDE-IV (AID 607; active means well fitted activation curve with a large enough effect in the main read-out, with a control signal flat, not every such curve was filed as active; further: % of control where 0% means no effect)
Method in brief: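 Live HEK293 cells with a modified cyclic nucleotide-gated (CNG) channel report intracellular cAMP via membrane-potential dye fluorescence (ex 535/em 590 nm). Endogenous PDE-IV was targeted. Compounds were tested at up to 22.9 uM final; RO 20-1724 100 uM served as control.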

[6] = target: Ubiquitin carboxyl-terminal hydrolase 1 (Homo sapiens) (UniProt O94782); experiment: Inhibitors of USP1/UAF1: Pilot qHTS (AID 504865);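 further: rhodamine fluorescence freed from ubiquitin-rhodamine substrate followed over time; top concentration of the series differs between compounds; on the % scale 0 is the no-effect control and ±100 the full control effect; nearly all actives have a fitted effect of over 35% in size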
Method in brief: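 Enzyme-free wells gave the negative control, while test wells held 1nM USP1/UAF1 preincubated with compound for 15 min at room temperature. Ub-Rho at 150nM final started the reaction, and fluorescence at 480/540 nm was recorded kinetically.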

[7] = target: DNA dC->dU-editing enzyme APOBEC-3G (Homo sapiens) (UniProt Q9HC16); experiment: qHTS for inhibitors of Vif-A3G interactions: Validation (AID 588379); further: 0% is about no effect
Method in brief: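 HeLa cells stably expressing Vif and A3G-eYFP, 700 cells/well, incubated overnight at 37 deg C, then exposed to compound overnight at 37 deg C. Inhibition of Vif-mediated degradation read as increased yellow fluorescence (Ex 488/Em 500-530) by laser-scanning cytometry.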

[8] = test system: Zika virus NS2B-NS3 protease; experiment: Primary screen GU AMC qHTS for Zika virus inhibitors (AID 1347154); further: nearly all actives have a fitted effect of over 70% in size; further: potency means the concentration at half of the fitted maximal effect;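 on activity change, negative = inhibition: 0% = no-inhibitor control and -100% = no-enzyme control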
Method in brief: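 Unlinked Zika NS2B hydrophilic domain–NS3 protease complex at 25 nM in 10 mM Tris-HCl pH 8.0, 0.01% Tween 20, with an AMC peptide substrate. Fluorescence change (340/450 nm) over 15 min at room temperature, normalized to controls, fitted to 4-parameter Hill.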

[9] = target: Cytochrome P450 3A4 (Homo sapiens) (UniProt P08684); experiment: qHTS Assay for Activators of Cytochrome P450 3A4 (AID 885); further: nearly all actives have a fitted effect of over 65% in size
Method in brief: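 Quantitative HTS format: compounds preincubated with 20nM human CYP3A4 and Luciferin-PPXE substrate at KM, reaction started by NADPH regeneration, stopped after 60 min, luciferase luminescence read 20 min later.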

[10] = target: Cytochrome P450 2D6 (Homo sapiens) (UniProt P10635); experiment: qHTS Assay for Inhibitors and Substrates of Cytochrome P450 2D6 (AID 891); further: nearly all actives have a fitted effect of over 60% in size; further: potency means the concentration at half of the fitted maximal effect
Method in brief: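 Human CYP2D6 (5 nM) with 30 uM Luciferin-ME EGE (at Km) in 100 mM KPO4, compound preincubated 10 min, then NADPH regeneration system for 60 min at room temperature. Luciferin read by luminescence; normalized to 1.43 uM quinidine.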

[11] = target: Cytochrome P450 2C19 (Homo sapiens) (UniProt P33261); experiment: qHTS Assay for Inhibitors and Substrates of Cytochrome P450 2C19 (AID 899); further: potency means the concentration at half of the fitted maximal effect; nearly all actives have a fitted effect of over 60% in size
Method in brief: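 Luminescent read-out of luciferin formed from Luciferin-H EGE (10uM, equal to KM). Enzyme 5nM in 50mM KPO4; compound added, 10 min at 37C, then NADPH regenerating system for 60 min at 37C. Full inhibition defined by 57uM ketoconazole.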

[12] = AP1 Signaling Pathway (AID 357; active means well fitted curve in either direction with a large enough effect, not every such curve was filed as active;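 further: ME-180 reporter cells stimulated with EGF at its EC50 level; on the % scale 0 is the no-effect control and ±100 the full control effect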); settings: ME-180 AP-1-bla reporter, EGF-induced, beta-lactamase ratio, 5 h; at 38 µM (top of the series)
Method in brief: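 Titration-series screen for positive or negative modulators of EC50 EGF-induced signaling in ME-180 cells carrying an AP-1-driven beta-lactamase reporter. After 5 hours at 37 degrees Celsius, CCF4 460nm/530nm emission ratio gave %Activity; AC50 values derived.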

[13] = NFAT Signaling Pathway (AID 444; active means well fitted curve in either direction with a large enough effect, not every such curve was filed as active;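 further: carbachol stimulus at about its EC50 of 1 µM final; on the % scale 0 is the no-effect control and ±100 the full control effect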); settings: Jurkat NFAT-bla M1, carbachol, beta-lactamase ratio, 5 h; at 38 µM (top of the series)
Method in brief: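 Jurkat cells with NFAT-driven β-lactamase reporter and co-expressed M1 receptor, stimulated with carbachol (final 1 uM, ~EC50), compound titration, 5 h at 37 °C. CCF4 loaded 1 h at RT; 460/530 nm ratio gave %activity and AC50.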

[14] = target: Guanine nucleotide-binding protein G(i) subunit alpha-1 (Homo sapiens) (UniProt P63096); experiment: qHTS Assay for Inhibitors of RGS12 GoLoco Motif Activity (Green Fluorophore) (AID 879);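 further: 0% = labeled peptide with Gαi1 and full inhibition = labeled peptide alone without protein; negative values mean loss of peptide binding seen as reduced polarization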
Method in brief: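 Fluorescence polarization assay: 50 nM Gαi1 with 10 nM FITC-labeled RGS12 GoLoco peptide in 10 mM Tris pH 7.5, 150 mM NaCl, 0.1 mM GDP, 0.05% NP40, 10 min at room temperature with compound.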

[15] = qHTS Assay for Identification of Small Molecule Antagonists for NFkB Signaling Pathway (AID 895; active means well fitted inhibition curve with a large enough effect in the signal ratio, with a control signal flat, not every such curve was filed as active; the % refers to the signal ratio; further: on the % scale 0 is the no-effect control and ±100 the full control effect)
Method in brief: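 ME-180 NFkB-bla cells (beta-lactamase under NFkB response element), plated overnight, treated with compound then 10 pM TNF alpha (about EC50) for 5 hrs at 37 C. LiveBLAzer FRET read at 460/530 nm emission, 405 nm excitation.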

[16] = qHTS Assay for Identification of Small Molecule Agonists for Thrombopoietin (TPO) Signaling Pathway (AID 917); further: on the % scale 0 is the no-effect control and ±100 the full control effect
Method in brief: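 IL-3-dependent murine pro-B Ba/F3 cells, stably transfected with human TPO receptor and GpIIb-promoter luciferase, are incubated 24 hrs at 37 C with test compound and 26 pM TPO; luciferase signal is read after 10 min at room temperature.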

[17] = target: Pyruvate kinase (Leishmania mexicana) (UniProt Q27686); experiment: qHTS Validation Assay for Inhibitors of Leishmania Mexicana Pyruvate Kinase (AID 945);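 further: 0% = DMSO only neutral control wells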
Method in brief: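 Mutant LmPYK (E451W), 0.2 nM, plus 0.5 mM PEP and 0.1 mM ADP in 50 mM imidazole pH 7.2 containing 0.01% Tween 20 and 0.05% BSA. Incubated 1 h at room temperature; luminescence via PKLight, normalized to DMSO.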

[18] = target: Pyruvate kinase PKM (Homo sapiens) (UniProt P14618); experiment: qHTS Assay for Activators of Human Muscle Pyruvate Kinase (AID 954; active means well fitted curve in the direction sought with a large enough effect, not every such curve was filed as active;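 further: 0% = uninhibited enzyme and -100% = no enzyme or full thiadiazolimine inhibition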)
Method in brief: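 Enzyme was run at intermediate activity so both inhibitors and activators could be detected. ATP formed from ADP and PEP by 0.1 nM human PKM2 during a 1 h room-temperature incubation was quantified by coupled luciferase luminescence.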

[19] = target: Alpha-galactosidase A (Homo sapiens) (UniProt P06280); experiment: Counterscreen for Glucocerebrosidase Inhibitors: qHTS Assay for Human alpha-Galactosidase at pH 4.5 (AID 992); further: 0% is about no effect
Method in brief: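 Read-out is 4-methylumbelliferone fluorescence (365 nm excitation, 440 nm emission) after a pH 10 NaOH/glycine stop. Reactions held 2 nM enzyme and 80 uM substrate at pH 4.5 for 20 min at room temperature.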

[20] = target: alpha-glucosidase (Oryza sativa, rice) (UniProt Q653V4); experiment: Counterscreen for Glucocerebrosidase Inhibitors: qHTS Assay for Rice alpha-Glucosidase at pH 5.0 (AID 997);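 further: 0% = full activity with enzyme and -100% = basal without enzyme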
Method in brief: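 Rice alpha-glucosidase (4 nM final) with 400 uM 4-methylumbelliferyl-alpha-D-glucopyranoside in citrate buffer pH 5.0, 20 min at room temperature, stopped at pH 10; fluorescence 365/440 nm, compounds 0.7 nM–77 uM, AC50 from Hill fits.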

[21] = target: Cytochrome P450 3A4 (Homo sapiens) (UniProt P08684); experiment: qHTS Assay for Inhibitors and Substrates of Cytochrome P450 3A4 (AID 884); further: potency means the concentration at half of the fitted maximal effect; nearly all actives have a fitted effect of over 50% in size
Method in brief: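 20 nM human CYP3A4 with 25 uM Luciferin-PPXE (at KM) in 200 mM KPO4, preincubated 10 min with compound; NADPH regeneration started a 60 min RT reaction. Luciferin detected by luminescence, normalized to 57 uM ketoconazole as full inhibition.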

[22] = target: Cytochrome P450 2C9 (Homo sapiens) (UniProt P11712); experiment: qHTS Assay for Inhibitors and Substrates of Cytochrome P450 2C9 (AID 883); further: potency means the concentration at half of the fitted maximal effect; nearly all actives have a fitted effect of over 60% in size
Method in brief: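 10nM CYP2C9 + 100uM Luciferin-H (=KM), 25mM KPO4; cpd 10 min 37C; NADPH regen, 60 min 37C; stop/detect with P450 Glo-Buffer 20 min; luminescence. Norm. to 57uM sulphaphenazole as full inhibition.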

DNA dC->dU-editing enzyme APOBEC-3G (Homo sapiens), sequence (Q9HC16 whole entry, looked up): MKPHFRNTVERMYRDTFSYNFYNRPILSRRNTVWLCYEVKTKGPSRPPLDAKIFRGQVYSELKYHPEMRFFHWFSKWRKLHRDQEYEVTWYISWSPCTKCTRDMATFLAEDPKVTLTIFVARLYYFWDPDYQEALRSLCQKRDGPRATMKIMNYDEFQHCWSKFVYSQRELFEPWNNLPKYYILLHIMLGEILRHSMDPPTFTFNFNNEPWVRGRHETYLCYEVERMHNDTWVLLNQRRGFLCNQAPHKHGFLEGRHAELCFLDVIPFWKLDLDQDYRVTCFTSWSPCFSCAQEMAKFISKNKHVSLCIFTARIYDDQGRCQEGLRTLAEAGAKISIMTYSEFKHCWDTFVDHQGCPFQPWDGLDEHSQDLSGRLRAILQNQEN
Glucocorticoid receptor (Homo sapiens), sequence (P04150 whole entry, looked up, the tested form may be a part): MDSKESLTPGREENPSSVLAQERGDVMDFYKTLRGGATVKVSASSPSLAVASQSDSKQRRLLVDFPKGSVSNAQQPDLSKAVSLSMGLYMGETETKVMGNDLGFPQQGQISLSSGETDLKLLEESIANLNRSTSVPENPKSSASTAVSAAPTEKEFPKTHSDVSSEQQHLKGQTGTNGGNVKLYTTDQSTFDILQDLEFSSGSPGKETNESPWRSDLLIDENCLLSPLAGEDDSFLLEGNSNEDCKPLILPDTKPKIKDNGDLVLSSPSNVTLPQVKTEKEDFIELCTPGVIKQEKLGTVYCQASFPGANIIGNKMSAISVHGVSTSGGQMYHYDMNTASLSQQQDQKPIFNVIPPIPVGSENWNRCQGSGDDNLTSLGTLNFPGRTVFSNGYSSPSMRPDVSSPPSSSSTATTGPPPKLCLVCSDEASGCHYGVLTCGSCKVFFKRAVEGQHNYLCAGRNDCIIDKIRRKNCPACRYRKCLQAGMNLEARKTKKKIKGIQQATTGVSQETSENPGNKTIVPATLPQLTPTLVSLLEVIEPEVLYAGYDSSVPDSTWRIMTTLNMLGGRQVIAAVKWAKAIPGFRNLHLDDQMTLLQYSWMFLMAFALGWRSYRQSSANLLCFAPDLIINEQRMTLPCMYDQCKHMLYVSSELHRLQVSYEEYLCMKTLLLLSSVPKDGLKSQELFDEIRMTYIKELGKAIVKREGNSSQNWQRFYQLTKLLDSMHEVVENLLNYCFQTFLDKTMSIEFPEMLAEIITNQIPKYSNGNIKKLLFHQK
Ubiquitin carboxyl-terminal hydrolase 1 (Homo sapiens), sequence (O94782 whole entry, looked up): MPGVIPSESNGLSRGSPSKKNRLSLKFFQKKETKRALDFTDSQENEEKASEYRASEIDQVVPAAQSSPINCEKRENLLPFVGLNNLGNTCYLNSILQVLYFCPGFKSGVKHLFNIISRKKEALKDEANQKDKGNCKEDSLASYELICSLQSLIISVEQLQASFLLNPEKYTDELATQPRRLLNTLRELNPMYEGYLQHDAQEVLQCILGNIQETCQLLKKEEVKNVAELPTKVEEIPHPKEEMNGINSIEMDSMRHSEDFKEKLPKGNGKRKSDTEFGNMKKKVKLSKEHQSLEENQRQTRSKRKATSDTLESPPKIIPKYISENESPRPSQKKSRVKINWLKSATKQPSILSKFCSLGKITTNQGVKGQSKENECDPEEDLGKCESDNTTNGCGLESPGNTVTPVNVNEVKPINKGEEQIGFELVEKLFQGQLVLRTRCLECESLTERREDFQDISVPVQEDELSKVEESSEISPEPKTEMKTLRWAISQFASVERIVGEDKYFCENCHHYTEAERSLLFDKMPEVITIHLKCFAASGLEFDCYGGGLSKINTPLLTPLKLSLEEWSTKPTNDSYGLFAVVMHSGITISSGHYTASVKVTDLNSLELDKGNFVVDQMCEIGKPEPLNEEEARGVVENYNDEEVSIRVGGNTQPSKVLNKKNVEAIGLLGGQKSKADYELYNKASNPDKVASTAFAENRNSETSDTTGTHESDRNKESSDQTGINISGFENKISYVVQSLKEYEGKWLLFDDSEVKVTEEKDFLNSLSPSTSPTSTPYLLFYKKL
3',5'-cyclic-AMP phosphodiesterase 4B (Homo sapiens), sequence (Q07343 whole entry, looked up): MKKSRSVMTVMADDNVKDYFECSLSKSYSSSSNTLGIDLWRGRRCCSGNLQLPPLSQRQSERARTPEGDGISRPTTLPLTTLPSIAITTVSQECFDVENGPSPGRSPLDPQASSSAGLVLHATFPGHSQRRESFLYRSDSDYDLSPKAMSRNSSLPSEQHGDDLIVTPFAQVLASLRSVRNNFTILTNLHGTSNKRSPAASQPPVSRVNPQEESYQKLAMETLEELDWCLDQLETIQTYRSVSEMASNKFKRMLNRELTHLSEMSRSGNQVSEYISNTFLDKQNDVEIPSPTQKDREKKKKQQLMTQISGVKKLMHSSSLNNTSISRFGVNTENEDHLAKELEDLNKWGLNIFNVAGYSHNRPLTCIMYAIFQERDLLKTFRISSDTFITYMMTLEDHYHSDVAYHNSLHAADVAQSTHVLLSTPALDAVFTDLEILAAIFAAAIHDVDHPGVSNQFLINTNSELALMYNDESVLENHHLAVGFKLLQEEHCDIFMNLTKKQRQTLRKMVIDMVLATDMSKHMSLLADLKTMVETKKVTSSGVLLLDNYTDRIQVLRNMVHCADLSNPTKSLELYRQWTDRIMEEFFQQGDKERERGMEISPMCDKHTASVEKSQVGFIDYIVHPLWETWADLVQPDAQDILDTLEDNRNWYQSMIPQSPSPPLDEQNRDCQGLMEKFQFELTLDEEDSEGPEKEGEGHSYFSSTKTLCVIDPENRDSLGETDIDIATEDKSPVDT
Cytochrome P450 3A4 (Homo sapiens), sequence (P08684 whole entry, looked up): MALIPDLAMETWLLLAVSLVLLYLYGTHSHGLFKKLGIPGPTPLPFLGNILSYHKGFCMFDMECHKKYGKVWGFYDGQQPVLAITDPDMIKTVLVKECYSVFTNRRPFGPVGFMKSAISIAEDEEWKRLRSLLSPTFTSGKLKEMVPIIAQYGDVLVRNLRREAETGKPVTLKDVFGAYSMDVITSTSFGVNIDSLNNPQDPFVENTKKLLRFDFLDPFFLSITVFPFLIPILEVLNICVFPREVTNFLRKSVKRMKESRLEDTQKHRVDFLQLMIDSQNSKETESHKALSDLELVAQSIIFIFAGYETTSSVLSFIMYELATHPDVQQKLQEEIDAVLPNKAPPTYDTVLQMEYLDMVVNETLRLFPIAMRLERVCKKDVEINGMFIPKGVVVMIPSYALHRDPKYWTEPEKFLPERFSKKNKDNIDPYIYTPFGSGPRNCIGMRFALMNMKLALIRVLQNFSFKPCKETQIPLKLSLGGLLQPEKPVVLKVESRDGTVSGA
Cytochrome P450 1A2 (Homo sapiens), sequence (P05177 whole entry, looked up): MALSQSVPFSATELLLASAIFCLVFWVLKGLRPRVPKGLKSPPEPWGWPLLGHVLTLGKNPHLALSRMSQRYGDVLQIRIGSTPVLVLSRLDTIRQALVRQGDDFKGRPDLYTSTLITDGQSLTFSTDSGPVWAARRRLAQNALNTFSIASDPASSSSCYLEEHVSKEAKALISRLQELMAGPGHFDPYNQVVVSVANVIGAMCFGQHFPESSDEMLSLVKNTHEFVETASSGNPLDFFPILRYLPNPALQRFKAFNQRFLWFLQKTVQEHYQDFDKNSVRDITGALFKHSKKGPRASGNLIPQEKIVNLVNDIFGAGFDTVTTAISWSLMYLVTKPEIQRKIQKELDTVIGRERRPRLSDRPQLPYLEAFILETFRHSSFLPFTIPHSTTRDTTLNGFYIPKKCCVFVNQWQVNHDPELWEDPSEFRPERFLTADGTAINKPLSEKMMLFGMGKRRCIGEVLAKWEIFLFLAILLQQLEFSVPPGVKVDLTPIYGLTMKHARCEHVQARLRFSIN
Cytochrome P450 2D6 (Homo sapiens), sequence (P10635 whole entry, looked up): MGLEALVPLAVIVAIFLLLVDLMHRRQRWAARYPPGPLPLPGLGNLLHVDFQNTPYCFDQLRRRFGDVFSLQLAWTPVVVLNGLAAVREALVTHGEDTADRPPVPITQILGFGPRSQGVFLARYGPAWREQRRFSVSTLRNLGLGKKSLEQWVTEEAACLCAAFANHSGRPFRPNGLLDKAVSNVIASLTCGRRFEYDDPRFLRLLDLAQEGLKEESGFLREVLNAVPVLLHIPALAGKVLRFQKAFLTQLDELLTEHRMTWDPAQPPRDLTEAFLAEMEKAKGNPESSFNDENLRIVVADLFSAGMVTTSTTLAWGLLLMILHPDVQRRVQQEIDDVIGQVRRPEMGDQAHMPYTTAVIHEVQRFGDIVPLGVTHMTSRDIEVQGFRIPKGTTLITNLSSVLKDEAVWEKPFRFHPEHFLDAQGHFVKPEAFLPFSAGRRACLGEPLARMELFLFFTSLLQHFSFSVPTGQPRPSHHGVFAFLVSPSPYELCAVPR
Cytochrome P450 2C9 (Homo sapiens), sequence (P11712 whole entry, looked up): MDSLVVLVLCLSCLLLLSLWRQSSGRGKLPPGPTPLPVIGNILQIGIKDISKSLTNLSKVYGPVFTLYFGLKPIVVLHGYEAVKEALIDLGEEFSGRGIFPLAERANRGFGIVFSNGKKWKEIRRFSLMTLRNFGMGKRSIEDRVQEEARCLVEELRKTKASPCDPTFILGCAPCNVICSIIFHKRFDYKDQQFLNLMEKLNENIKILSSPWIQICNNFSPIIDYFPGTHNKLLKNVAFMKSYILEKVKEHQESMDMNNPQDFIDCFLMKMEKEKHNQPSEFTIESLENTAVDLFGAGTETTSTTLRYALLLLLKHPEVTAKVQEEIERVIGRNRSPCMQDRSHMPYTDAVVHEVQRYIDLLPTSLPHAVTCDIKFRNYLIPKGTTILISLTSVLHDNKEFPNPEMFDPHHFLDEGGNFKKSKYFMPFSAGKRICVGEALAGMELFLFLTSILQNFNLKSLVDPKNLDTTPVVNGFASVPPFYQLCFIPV

OC[C@H]1O[C@H](n2cnc3c(NC4CCCC4)nc(Cl)nc32)[C@@H](O)[C@@H]1O
inactive: Potency [2] > 46 µM | Potency [3] > 46 µM | Potency [4] | Potency [5] | Potency [6] | Potency [7] | Potency [8]
active: Potency [1] 39.8 µM

COc1cc(OC)c2cc(-c3ccncc3)cnc2c1
active: Potency [1] 0.2 µM | Potency [8] 21.2 µM
inactive: Potency [2] > 46 µM | Potency [3] > 46 µM | Potency [4] | Potency [5] | Potency [9] | Potency [7]

OCCNCCCOc1cccc(Cl)c1Cl
inactive: Potency [2] > 46 µM | Potency [3] > 46 µM | Potency [4] | Potency [9] | Potency [6] | Potency [7] | Potency [8]
active: Potency [1] 0.2 µM | Potency [10] 0.158 µM | Potency [11] 3.98 µM

NS(=O)(=O)c1cc2c(cc1Cl)N[C@@H]([C@@H]1C[C@@H]3C=C[C@H]1C3)NS2(=O)=O
inactive: activity change, negative = inhibition [12] -0.109% | Potency [1] | activity change, negative = inhibition [13] 4.22% | Potency [2] > 46 µM | Potency [3] > 46 µM | Potency [4] | Potency [5] | outcome [14] | Potency [15] | Potency [16] | Potency [17] | outcome [18] | outcome [19] | outcome [20] | Potency [7] | Potency [8]

COc1cccc(CNc2ccc3nc(-c4ccc(N)cc4)c(OC)n3n2)c1
inactive: Potency [2] > 46 µM | Potency [4] | Potency [9] | Potency [6] | Potency [7] | Potency [8]
active: Potency [1] 39.8 µM | Potency [21] 5.01 µM

COc1cccc(NC(=O)/C=C\c2ccc(Cl)cc2)c1
inactive: Potency [2] > 46 µM | Potency [3] > 46 µM | Potency [5] | Potency [9] | Potency [10] | Potency [7] | Potency [8]
active: Potency [1] 1 µM | Potency [22] 10 µM | Potency [21] 12.6 µM

CCCCCCCC/C=C\CCCCCCCC(N)=O
active: Potency [1] 6.31 µM
inactive: Potency [2] > 46 µM | Potency [4] | Potency [5] | Potency [7] | Potency [8]

CC(C)NC[C@@H](O)COc1ccccc1-n1cccc1
inactive: Potency [2] > 46 µM | Potency [3] > 46 µM | Potency [6] | Potency [7] | Potency [8]
active: Potency [1] 3.98 µM

Cc1c(-c2ccc(Cl)cc2)noc1C1CCN(CCc2ccccc2)CC1
inactive: Potency [3] > 46 µM | Potency [5] | Potency [7] | Potency [8]

CC(C)Oc1cccc(-n2c(CCc3c[nH]c4ccc(Br)cc34)nc3ccccc3c2=O)c1
active: Potency [21] 3.98 µM
inactive: Potency [2] > 46 µM | Potency [3] > 46 µM | Potency [4] | Potency [9] | Potency [7] | Potency [8]
